Tau FP inhib: blocks human tau fibril formation measured by polarization | K18 P301L tau heparin fibrillization, Alexa594 FP, 6 h | 280,000 tested, 0.39% active | AID 1468 | Potency, µM (doses to about 57.7 µM), without a hit: at the highest dose activity, negative = inhibition, actives largely listed as inhibitors | P10636; further: potency means the concentration at half of the fitted maximal effect; nearly all actives have a fitted effect of over 55% in size
Target sequence (P10636 561-689 P618L limits assumed): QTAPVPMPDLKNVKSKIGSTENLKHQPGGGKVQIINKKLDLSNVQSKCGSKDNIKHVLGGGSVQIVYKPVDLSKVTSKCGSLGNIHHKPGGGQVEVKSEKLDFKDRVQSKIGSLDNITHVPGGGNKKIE
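Quantitative HTS format: compounds meet 15 uM recombinant K18 P301L tau and Alexa 594-tau tracer in 100 mM sodium acetate pH 7; 20 uM heparin triggers fibrillization at 37 C over 6 hr; FP gives the signal.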
Tau ThT inhib: tau fibrillization inhibition (ThT binding); P10636; recombinant tau K18 P301L, heparin-induced fibrillization, ThT fluorescence; Potency, µM (titrated, usually from 57.4 µM), without a hit: at the top dose activity, negative = inhibition, hits mostly inhibitors; 270,000 tested, 2.1% active; AID 1460; further: potency means the concentration at half of the fitted maximal effect; nearly all actives have a fitted effect of over 55% in size
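Tau K18 P301L fragment (15 uM unlabeled plus 0.24 uM Alexa 594-labeled) in 100 mM sodium acetate pH 7 with compound, fibrillization induced by 20 uM heparin for 6 hr at 37 C. Thioflavin T (30 uM) added, fluorescence read after 1 hr (ex 450, em 510 nm).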
Tau fluor cs: counter-screen for tau fibril formation inhibitors. 280,000 tested, 0.93% active. AID 1463. tau K18 P301L Alexa594 fluorescence, heparin fibrillization. Potency, µM (series often up to 57.7 µM), for the others: at the highest dose activity change, negative = decrease; further: potency means the concentration at half of the fitted maximal effect; nearly all actives have a fitted effect of over 55% in size
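Human tau K18 P301L (15 uM unlabeled, 0.24 uM Alexa 594-labeled) in 100 mM sodium acetate pH 7 with 20 uM heparin, 6 hr at 37 C. ThT 30 uM added, 1 hr ambient; Alexa 594 FP and total fluorescence read at 555/632 nm.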
Sfp inh: inhibitors of Bacillus subtilis Sfp phosphopantetheinyl transferase | Biochemical Sfp PPTase activity, qHTS | Potency, µM, without a hit: largest response in the series, negative = inhibition, most hits filed as inhibitors | 310,000 tested, 3.5% active | AID 1490;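 further: the enzyme is Sfp with the accession as filed and its product quenches rhodamine fluorescence; potency means the concentration at half of the fitted maximal effect; 0% = enzyme reaction without inhibitor and -100% = no enzyme wells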
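Fluorescence-quenching assay with 15 nM Sfp, 5 uM rhodamine-CoA and 12.5 uM BHQ-2-labelled ybbR peptide in pH 7.6 Hepes/MgCl2 buffer. Enzyme was pre-incubated with compound for 15 min at room temperature. Rate was taken from the 30-min fluorescence change (525/598 nm).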
G9a block: inhibitors of human histone lysine methyltransferase G9a. Q96KQ7. G9a H3K9 monomethylation, AlphaScreen, 2 h. Potency, µM (top dose mostly 102 µM), for the others: at the highest dose activity, negative = inhibition, hits mostly inhibitors. 350,000 tested, 8.8% active. AID 504332; further: potency means the concentration at half of the fitted maximal effect; nearly all actives have a fitted effect of over 75% in size
Target sequence (Q96KQ7 913-1193 limits assumed): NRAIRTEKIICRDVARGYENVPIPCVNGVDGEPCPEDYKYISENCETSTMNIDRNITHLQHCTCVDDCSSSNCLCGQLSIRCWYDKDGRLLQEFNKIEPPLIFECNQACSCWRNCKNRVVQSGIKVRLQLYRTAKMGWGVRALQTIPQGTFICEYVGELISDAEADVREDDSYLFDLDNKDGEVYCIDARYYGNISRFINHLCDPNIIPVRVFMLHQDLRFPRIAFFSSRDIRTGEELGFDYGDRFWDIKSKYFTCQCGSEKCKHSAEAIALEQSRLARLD
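Compounds were preincubated with 20 nM G9a for 15 min, after which biotinylated H3K9 peptide (500 nM) and SAM (20 uM) started a 2 h room-temperature reaction. Monomethylated product was quantified by antibody-based AlphaScreen chemiluminescence.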
Coupling enz: coupling enzyme interference in Giardia aldolase counter-screen; activity change, negative = inhibition, % at 58.2 µM, hits read low; 290,000 tested, 0.67% active; AID 2472; coupling enzyme system counterscreen, AmpLite Red fluorescence; in the data active means activity change below about -30%
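Coupling enzymes only (glyceraldehyde-3-phosphate) + compound, at 57.5 uM final, 10 min RT; add substrate/coupling/AmpLite Red mix, 20 min RT; fluorescence ex 525/em 598 nm. Actives flag coupling-system interference.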
Starred values were filed as active, the others as inactive; u = inconclusive; x = no result shown; [ ] = dose if it differs, or a comment. An excerpt weighted towards active compounds, which were near 11% of everything screened. Unless noted, the call rests on the fitted dose curve; in most records, active means well fitted curve in the direction sought with a large enough effect; inconclusive means small, poorly fitted or top-dose-only effect, or another doubt; inactive means no such curve, though single readings can be large; an effect the other way counts as inactive or inconclusive. Unless noted, on the % scale 0 is the no-effect control and ±100 the full control effect.

SMILES	Tau FP inhib	Tau ThT inhib	Tau fluor cs	Sfp inh	G9a block	Coupling enz
O=C1NC2(CCCCC2)NN1c1ccccc1	5.6%	-7.2%	1.5%	6.1%	-2.8%[59 µM]	3.0
CC(C)c1nn2c(=O)cc(COC(=O)c3ccc(NC(=O)c4cccs4)cc3)nc2s1	-3.4%	16.8%	15.6%	x	2.2%[12.7 µM]	x
CCOc1ccccc1OCC(=O)Nc1cc2c(cc1C(=O)O)OCCCO2	x	x	x	79.4µM*	25.1µM*	11.3
Nc1ccc2nc(CCCO)[nH]c2c1	-7.2%	x	4.0%	4.1%	28.2µM*	-29.0
CCOc1ccccc1NC(=O)c1nn(C)c2c1CSc1ccccc1-2	-4.8%	u	11.2µM*[quencher]	x	u	x
c1ccc(-c2nc(-c3cccc4ccccc34)c(Nc3ccc4ccccc4c3)o2)cc1	0.1%	u	-21.8%	0.0%	x	-1.7
Cc1cccc2nc(CSc3nncn3-c3ccccc3)cn12	-5.8%	u	-9.5%	-7.0%	39.8µM*	-1.0
CCOC(=O)CN=C1CC(C)(C)CC2=C1Sc1ncnc(N(C)C)c1N2	-18.7%	15.8µM*	u	10µM*	4.47µM*	-47.4*
Cc1cccc2c3c([nH]c12)CCNC3	x	x	x	0.9%	-4.5%[0.501 µM]	1.4
O=C(OCc1nnc(-c2ccccc2)o1)c1ccc(CO)cc1	-2.2%	-10.9%	-3.7%	9.7%	-3.1%	3.4
CN(C(=O)COC(=O)c1ccccc1Cc1ccccc1)c1c(N)n(Cc2ccccc2)c(=O)[nH]c1=O	x	x	x	x	50.1µM*	x
COC(=O)c1ccc(N=Cc2c(-c3ccccc3)[nH][nH]c2=O)cc1	-2.2%	-13.1%	-6.6%	7.1%	39.8µM*	0.7
Cc1ccc(S(=O)(=O)N2CCOCC2)cc1C(=O)Nc1ccc2c(c1)OCCO2	x	x	x	x	-7.2%[12.7 µM]	x
CC(=O)OCCc1c(C)nc2nc[nH]n2c1=O	8.2%	-12.8%	-4.1%	18.2%	50.1µM*	0.6
COCCN(Cc1ccc(C)c(Br)c1)S(=O)(=O)c1ccc2[nH]c(=O)ccc2c1	-5.6%	6.5%	-12.1%	x	5.0%[59 µM]	x
COc1ccc(-c2csc(NC(=O)Cc3ccccc3)n2)cc1OC	x	x	x	7.2%	5.7%[59 µM]	-8.3
NC(=O)NC(=O)CC1S/C(=N/N=C/c2ccccc2)NC1=O (stereo unspecified)	-3.5%	1.8%	7.4%	22.8%	-26.4%	-1.8
CC12CN3CC(C)(CN(C1)C3c1ccc(OCc3ccccc3)cc1)C2=O (stereo unspecified)	0.8%	-6.8%	-11.8%	x	-4.4%[59 µM]	x
CCc1c(-c2ccccc2)nc2ccccc2c1C(=O)NC(C)c1ccccc1 (stereo unspecified)	6.4%	-17.9%	-9.8%	x	1.5%[59 µM]	x
N#C/C(=C\c1cc(Br)c(O)c(Br)c1)c1nc2ccccc2c(=O)[nH]1	-2.7%	u	u	x	3.5%[59 µM]	x
COc1ccc(N2CC(C(=O)Nc3ccc(NC(C)=O)cc3)CC2=O)cc1 (stereo unspecified)	4.7%	-5.3%	0.4%	x	23.4%[59 µM]	x
CCc1nnc(NC2=NCCC2)s1	4.5%	1.4%	7.3%	56.2µM*	u	-0.1
Cc1ccccc1CS(=O)(=O)c1cn(CC(=O)N2CCOCC2)c2ccccc12	x	x	x	-12.9%	x	x
Cc1ccnc(NS(=O)(=O)Cc2ccccc2)c1	-1.2%	-3.0%	-0.6%	11.8%	u	1.2
CCOC(=O)c1cccc(NC(=O)/C=C/c2cccc([N+](=O)[O-])c2)c1	-4.9%	-15.6%	-20.2%	5.6%	16.5%[59 µM]	3.2
COc1c(C)cc(Br)cc1C(=O)NC(=S)Nc1ccc(Cl)c(C(=O)O)c1	-9.9%	u	-23.4%	-15.8%	50.1µM*	10.1
CCCN1C(=O)CC(c2ccco2)Sc2ccccc21 (stereo unspecified)	8.4%	-3.8%	6.7%	35.5µM*	u	4.2
O=C(NCCc1ccccc1)c1ccc2nc(-c3ccco3)c(-c3ccco3)nc2c1	u	7.08µM*	u	25.1µM*	1.41µM*	-36.6*
CCOc1ccc(-c2nc(S(=O)(=O)c3ccccc3)c(NCc3cccnc3)o2)cc1	0.4%	1.7%	-0.8%	-7.1%	44.7µM*	-6.3
COc1ccc(CNC(=O)c2cnc(N3CCCC3)nc2C)c(OC)c1	-1.8%	3.5%	1.4%	x	7.2%[59 µM]	x
